# Measurements as given in ChEMBL document CHEMBL3988442, “University of Dundee, Small-Polar-MMV Screening Library” (2021).
# For part of these data: Results with a measured potency or affinity are listed apart.
# Experiments:
# Parameters in all cases: scale not given: direction of the effect not stated beside the values
# [1] = target: Protein translocase subunit SecA (Escherichia coli (strain K12)) (UniProt P10408); assay: Assay to Identify E. coli SecA ATPase Inhibitors; format: functional; conditions: 30 µM
# [2] = target: T1, Ubiquitin-activating enzyme e1, putative (Leishmania donovani (strain BPK282A1)) (UniProt E9BSI1); assay: Leishmania donovani Ubiquitin Activating Enzyme (LdE1); format: functional; conditions: 30 µM
# T1 sequence (whole entry): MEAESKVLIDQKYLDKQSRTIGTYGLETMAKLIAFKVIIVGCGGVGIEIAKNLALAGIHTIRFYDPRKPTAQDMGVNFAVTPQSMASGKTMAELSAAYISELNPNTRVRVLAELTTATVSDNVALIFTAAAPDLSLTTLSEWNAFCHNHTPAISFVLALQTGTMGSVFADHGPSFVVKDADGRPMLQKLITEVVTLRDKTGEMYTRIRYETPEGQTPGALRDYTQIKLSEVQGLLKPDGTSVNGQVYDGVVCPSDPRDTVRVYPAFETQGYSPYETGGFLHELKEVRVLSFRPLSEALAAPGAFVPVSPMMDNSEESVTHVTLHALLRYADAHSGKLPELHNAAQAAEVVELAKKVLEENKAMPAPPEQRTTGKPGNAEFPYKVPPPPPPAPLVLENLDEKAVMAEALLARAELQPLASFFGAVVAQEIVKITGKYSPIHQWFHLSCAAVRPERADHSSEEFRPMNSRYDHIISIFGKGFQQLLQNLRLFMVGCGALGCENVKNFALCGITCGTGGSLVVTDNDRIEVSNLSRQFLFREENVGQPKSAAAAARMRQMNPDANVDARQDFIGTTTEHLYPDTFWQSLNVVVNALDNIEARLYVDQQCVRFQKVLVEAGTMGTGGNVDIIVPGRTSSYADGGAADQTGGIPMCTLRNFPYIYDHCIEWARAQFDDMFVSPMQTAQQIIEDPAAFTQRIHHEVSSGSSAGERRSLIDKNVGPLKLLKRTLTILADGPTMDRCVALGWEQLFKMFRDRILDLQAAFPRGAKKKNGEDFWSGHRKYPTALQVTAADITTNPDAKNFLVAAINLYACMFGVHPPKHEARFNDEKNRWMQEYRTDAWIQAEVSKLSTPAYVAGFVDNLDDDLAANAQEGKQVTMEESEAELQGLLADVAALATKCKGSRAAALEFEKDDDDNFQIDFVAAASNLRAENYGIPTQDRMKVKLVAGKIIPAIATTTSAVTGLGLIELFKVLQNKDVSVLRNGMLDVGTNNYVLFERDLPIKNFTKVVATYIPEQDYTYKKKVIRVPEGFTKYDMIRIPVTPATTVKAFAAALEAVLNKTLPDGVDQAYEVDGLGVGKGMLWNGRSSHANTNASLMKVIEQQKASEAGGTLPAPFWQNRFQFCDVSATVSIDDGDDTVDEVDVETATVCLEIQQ
# [3] = target: Sialic acid-binding Ig-like lectin 9 (Homo sapiens) (UniProt Q9Y336); assay: Hs-Siglec9 ALPHAscreen SOP 20170721; conditions: 10 µM
# [4] = system: Trypanosoma cruzi; assay: Trypanosoma cruzi phosphomannomutase and mannose-1-phosphate guanylyltransferase assay; format: functional; conditions: 10 µM
# [5] = target: T2, Arginase-2, mitochondrial (Homo sapiens) (UniProt P78540); assay: in vitro enzyme assay to detect the production of urea directly proportional to the activity of Arginase II; format: functional; conditions: 33.3 µM; note: in the data most compounds retested in dose-response had high values
# T2 sequence (whole entry): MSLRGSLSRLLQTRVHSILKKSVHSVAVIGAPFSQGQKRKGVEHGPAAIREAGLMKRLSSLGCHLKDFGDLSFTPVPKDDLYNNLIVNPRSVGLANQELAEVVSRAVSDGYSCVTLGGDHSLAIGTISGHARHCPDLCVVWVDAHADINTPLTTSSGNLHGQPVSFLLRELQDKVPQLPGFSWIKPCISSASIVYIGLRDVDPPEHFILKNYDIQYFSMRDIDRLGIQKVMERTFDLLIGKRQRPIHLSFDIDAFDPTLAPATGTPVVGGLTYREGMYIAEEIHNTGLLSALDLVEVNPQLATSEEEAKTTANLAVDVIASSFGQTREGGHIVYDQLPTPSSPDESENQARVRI
# [6] = target: T3, Proteasome subunit beta (Trypanosoma cruzi) (UniProt O96673); assay: Trypanosoma cruzi proteasome chymotrypsin-like activity (TcProtChymo) assay.; note: in the data most compounds retested in dose-response had high values; format: functional; conditions: 9.37 µM
# T3 sequence (whole entry): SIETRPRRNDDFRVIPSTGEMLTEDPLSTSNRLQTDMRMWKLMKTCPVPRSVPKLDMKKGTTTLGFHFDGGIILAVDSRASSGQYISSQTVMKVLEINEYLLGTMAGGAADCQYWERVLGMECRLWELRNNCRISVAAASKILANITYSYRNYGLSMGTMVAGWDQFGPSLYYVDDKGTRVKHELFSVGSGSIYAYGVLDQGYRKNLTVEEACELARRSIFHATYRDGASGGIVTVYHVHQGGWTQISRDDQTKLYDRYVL
# [7] = species: Homo sapiens; assay: To identify inhibition of the IFN signalling (Jak-Stat) pathway via expression of an eGFP reporter gene under the control of an IFN-stimulated response element (ISRE) containing MxA promoter.; format: functional; conditions: 30 µM
# [8] = target: T4, Tyrosyl-tRNA synthetase, putative (Trypanosoma cruzi (strain CL Brener)) (UniProt Q4DSP6); assay: Trypanosoma cruzi tyrosyl tRNA synthetase (TcYRS) _High Tyrosine SOP; format: functional; conditions: 30 µM; note: in the data most compounds retested in dose-response had high values
# T4 sequence (whole entry): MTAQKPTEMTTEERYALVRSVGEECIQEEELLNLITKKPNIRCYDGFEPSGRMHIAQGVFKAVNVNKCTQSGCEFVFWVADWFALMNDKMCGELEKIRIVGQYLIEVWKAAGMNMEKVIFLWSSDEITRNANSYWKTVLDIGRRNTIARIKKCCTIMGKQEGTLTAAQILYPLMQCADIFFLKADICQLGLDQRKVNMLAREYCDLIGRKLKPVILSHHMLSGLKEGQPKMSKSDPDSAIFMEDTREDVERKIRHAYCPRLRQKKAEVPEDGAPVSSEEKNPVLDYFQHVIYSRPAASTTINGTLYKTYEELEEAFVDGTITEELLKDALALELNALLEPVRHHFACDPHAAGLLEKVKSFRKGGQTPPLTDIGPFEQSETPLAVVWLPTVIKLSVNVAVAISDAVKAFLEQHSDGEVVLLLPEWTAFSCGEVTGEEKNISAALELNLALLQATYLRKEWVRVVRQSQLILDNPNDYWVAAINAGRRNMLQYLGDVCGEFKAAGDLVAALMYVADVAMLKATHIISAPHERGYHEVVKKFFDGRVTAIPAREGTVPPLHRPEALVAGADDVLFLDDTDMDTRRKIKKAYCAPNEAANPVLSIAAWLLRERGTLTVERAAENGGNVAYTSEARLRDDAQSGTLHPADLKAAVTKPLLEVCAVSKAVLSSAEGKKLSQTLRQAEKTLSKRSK
# [9] = target: T4, Tyrosyl-tRNA synthetase, putative (Trypanosoma cruzi (strain CL Brener)); assay: Trypanosoma cruzi tyrosyl tRNA synthetase (TcYRS) SOP; format: functional; conditions: 30 µM
# [10] = target: Chromo domain-containing protein 1 (Saccharomyces cerevisiae (strain ATCC 204508 / S288c) (Baker's yeast)) (UniProt P32657); assay: ScCHD-1 Enzyme Inhibition Assay; format: functional; conditions: 30 µM; note: in the data most compounds retested in dose-response had high values
# Chain of Chromo domain-containing protein 1 (Saccharomyces cerevisiae (strain ATCC 204508 / S288c) (Baker's yeast)) (P32657 whole entry, the tested form may be a part): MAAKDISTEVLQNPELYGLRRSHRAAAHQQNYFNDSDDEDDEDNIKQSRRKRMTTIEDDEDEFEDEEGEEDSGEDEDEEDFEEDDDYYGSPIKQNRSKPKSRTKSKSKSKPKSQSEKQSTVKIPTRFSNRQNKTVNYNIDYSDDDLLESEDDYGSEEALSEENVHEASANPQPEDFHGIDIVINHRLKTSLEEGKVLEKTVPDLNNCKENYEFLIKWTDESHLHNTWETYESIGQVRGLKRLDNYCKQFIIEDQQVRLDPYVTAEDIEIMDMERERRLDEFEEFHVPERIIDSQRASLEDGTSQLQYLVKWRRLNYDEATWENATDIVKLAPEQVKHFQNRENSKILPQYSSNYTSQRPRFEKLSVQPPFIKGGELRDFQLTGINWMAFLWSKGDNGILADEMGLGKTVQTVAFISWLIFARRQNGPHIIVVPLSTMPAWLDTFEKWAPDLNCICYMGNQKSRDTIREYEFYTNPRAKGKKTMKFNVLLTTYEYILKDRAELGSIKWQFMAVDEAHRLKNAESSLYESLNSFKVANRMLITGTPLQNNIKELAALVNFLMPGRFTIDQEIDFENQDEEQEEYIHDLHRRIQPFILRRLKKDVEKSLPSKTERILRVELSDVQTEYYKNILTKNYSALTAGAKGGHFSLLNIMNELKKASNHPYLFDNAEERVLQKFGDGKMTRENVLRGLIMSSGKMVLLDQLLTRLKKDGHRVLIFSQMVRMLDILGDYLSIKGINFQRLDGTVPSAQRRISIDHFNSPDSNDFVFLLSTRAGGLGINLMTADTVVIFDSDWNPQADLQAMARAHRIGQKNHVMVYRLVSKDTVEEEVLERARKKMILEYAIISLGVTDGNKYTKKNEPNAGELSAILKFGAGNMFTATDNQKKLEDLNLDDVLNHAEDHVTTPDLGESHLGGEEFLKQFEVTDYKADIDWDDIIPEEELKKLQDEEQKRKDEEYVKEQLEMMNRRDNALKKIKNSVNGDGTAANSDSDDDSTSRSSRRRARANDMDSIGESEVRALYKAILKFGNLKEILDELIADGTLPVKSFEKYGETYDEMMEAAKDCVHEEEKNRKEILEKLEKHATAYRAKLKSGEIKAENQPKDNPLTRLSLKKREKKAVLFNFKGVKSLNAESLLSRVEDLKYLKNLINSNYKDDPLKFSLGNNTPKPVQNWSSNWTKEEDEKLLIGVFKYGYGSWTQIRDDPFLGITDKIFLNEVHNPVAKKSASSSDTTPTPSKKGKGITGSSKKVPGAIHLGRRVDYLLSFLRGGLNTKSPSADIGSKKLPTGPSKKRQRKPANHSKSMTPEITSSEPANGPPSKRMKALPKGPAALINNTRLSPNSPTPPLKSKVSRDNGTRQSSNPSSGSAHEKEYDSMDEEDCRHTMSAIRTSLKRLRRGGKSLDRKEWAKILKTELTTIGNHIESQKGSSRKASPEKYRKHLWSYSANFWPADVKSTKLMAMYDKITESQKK
# Chain of Protein translocase subunit SecA (Escherichia coli (strain K12)) (P10408 whole entry): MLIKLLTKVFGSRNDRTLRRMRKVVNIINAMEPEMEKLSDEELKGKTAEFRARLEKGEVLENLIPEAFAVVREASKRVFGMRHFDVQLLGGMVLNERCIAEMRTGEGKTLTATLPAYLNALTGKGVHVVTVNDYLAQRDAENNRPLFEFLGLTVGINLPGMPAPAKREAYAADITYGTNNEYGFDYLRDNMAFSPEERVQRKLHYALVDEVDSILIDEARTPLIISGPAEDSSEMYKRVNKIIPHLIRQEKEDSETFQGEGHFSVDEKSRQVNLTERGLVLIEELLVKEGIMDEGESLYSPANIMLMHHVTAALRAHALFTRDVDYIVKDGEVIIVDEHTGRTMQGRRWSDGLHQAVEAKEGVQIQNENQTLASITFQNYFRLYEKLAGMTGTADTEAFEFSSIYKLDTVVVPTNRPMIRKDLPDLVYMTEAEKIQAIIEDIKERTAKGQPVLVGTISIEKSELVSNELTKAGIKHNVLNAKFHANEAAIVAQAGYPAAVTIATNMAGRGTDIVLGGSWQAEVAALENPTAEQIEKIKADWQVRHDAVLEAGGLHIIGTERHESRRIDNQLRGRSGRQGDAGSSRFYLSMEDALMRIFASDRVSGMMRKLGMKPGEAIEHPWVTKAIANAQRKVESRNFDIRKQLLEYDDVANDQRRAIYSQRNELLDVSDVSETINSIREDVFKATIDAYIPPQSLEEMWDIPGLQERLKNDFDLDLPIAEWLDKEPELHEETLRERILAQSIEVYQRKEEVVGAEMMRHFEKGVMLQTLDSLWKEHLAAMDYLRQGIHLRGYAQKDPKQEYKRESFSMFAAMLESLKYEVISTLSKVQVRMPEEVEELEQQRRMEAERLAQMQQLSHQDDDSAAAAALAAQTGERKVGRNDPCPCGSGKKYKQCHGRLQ
# Chain of Sialic acid-binding Ig-like lectin 9 (Homo sapiens) (Q9Y336 whole entry): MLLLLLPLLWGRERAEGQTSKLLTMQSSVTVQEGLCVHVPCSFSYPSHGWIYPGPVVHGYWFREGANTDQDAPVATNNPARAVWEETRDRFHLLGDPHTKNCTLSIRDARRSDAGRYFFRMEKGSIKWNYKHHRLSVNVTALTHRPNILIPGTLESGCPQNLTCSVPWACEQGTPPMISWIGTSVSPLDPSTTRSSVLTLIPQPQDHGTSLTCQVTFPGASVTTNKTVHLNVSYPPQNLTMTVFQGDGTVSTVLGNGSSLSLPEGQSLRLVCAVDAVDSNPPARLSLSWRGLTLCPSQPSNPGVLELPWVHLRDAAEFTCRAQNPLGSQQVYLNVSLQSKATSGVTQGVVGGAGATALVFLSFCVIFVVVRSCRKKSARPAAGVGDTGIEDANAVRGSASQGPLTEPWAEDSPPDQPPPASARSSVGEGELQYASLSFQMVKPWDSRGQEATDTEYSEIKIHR
Compound,Percent Effect [1] [%],Percent Effect [2] [%],Percent Effect [3] [%],Percent Effect [4] [%],Percent Effect [5] [%],Percent Effect [6] [%],Percent Effect [7] [%],Percent Effect [8] [%],Percent Effect [9] [%],Percent Effect [10] [%]
CC(C)NC(=O)N1CCC2(C1)CN(c1ccsc1)C(=O)CN2C (stereo not given),-2.47,9.09,-13.1,-3.41,5.26,20.6,-8.36,6.84,10.3,10.4
CCc1n[nH]c(C2CN(C(=O)c3nc(C)ncc3Cl)CCO2)n1 (stereo not given),-2.86,7.79,9.79,-2.24,1.43,-0.351,2.84,2.94,7.06,2.12
COCCC(=O)N1C[C@H]2CN(Cc3cccc(C)n3)C(=O)[C@H]2C1,-1.95,3.9,-4.82,-0.563,2.74,0.0858,-13.5,7.73,7.5,-4.73
CCOc1c(Cl)cccc1NCc1cc(C)on1,-0.827,12.8,-8.13,-1.6,2.05,15.1,25.9,8.13,22.9,-1.3
C[C@H]1CN(Cc2cnn(C)c2)C[C@@]12CCN(Cc1cccnc1)C2=O,-2.17,11.7,0.906,-5.07,4.57,4.21,23.4,6.76,2.5,-3.65
CC(=O)N1CCCN(CC(C)(O)c2cccc(C(F)(F)F)c2)CC1 (stereo not given),-3.98,10.4,8.53,2.42,-7.99,3.51,-6.46,6.86,16.5,-9.58
COC(=O)Cn1c(=O)nc2n1C(=O)N(c1ccccc1)C2,-4.54,5.41,-1.57,-7.27,5.94,9.76,17,3.72,9.76,-2.64
COc1cc(C)c(S(=O)(=O)NCc2cccnc2N(C)C)c(C)c1,0.224,23.4,-2.16,0,-5.53,19.8,52.1,4.9,28.2,-10.7
Cc1ccc(C(=O)N2Cc3c(CN4CCCCC4)nn(C)c3C2)cc1C,-5.88,-1.3,-4.75,-3.02,-4.86,17.9,-26.6,-11.1,-12.8,-3.91
CN1[C@@H](C(=O)NCC2CC2)C[C@@H]2CN(Cc3ccco3)C[C@@H]21,-3.17,19.5,-3.11,-6.57,3.65,19.5,13.8,5.8,10,-4.24
CCc1nc(CN2CCCN(C(=O)c3c(C)noc3C)CC2)cs1,-2.47,10.3,-1.6,0.0939,2.87,8.11,13.8,3.35,8.43,-3.62
CCCc1cc(C(=O)N2CCCC2c2cccnc2)[nH]n1 (stereo not given),-2.28,13.5,7.33,2.81,4.54,17.1,10.1,4.79,14.6,-3.7
COc1cccc2c1OCC(C(=O)N1CCN(S(C)(=O)=O)CC1)C2 (stereo not given),-5.76,16.2,16.9,6.69,11.5,9.25,11.4,7.98,17.1,-8.92
CCOC(=O)CN1CCC2(CC1)CC(=O)c1ccc(OC)cc1O2,-2.51,27.3,8.34,4.13,-4.11,19.1,7.83,1.93,15,-11
CN(Cc1nnc(-c2ccco2)o1)C1CCCN(c2cccnn2)C1 (stereo not given),2.65,10.3,-14.4,-2.91,-0.82,28.4,30.2,3.35,8.43,1.33
COc1cc(N2CCCC(c3nccn3CCN(C)C)C2)nc(N)n1 (stereo not given),-9.14,2.7,4.84,3.59,4.54,4.62,5.13,7.98,17.1,11.6
COCCNC(=O)Nc1ccc(F)c(C(N)=O)c1,2.83,15.6,-5.71,-5.04,0.615,8.42,8.95,9.8,16.5,-12.2
CN(C)C(=O)[C@@H]1CCO[C@@H]2CCN(Cc3ccc4c(c3)OCO4)C[C@@H]21,-3.73,11.7,-6.65,7.5,-4.86,10.9,0.999,3.68,2.56,2.41
CCn1ccnc1CNCC1CCCN1c1cc(NC)ncn1 (stereo not given),-2.03,0,1.76,-5.62,2.66,4.5,12.1,4.74,5.13,-7.63
CCOc1ncccc1NC(=O)NC1CCN(S(C)(=O)=O)CC1,-4.68,2.6,-7.28,-6.34,-6.76,8.25,25.1,0.98,4.71,-11.6
COCc1nc(C(=O)NS(=O)(=O)c2cc(F)ccc2F)cs1,-3.64,-2.56,-5.81,-1.41,-1.64,-0.939,22.9,-0.478,-6.02,4.47
